The results in this text go back to publication PMC7862700, “An all-to-all approach to the identification of sequence-specific readers for epigenetic DNA modifications on cytosine”.

Holding throughout (test): DAPPL (digital affinity profiling via proximity ligation, sequencing); 10 mM Tris-HCl pH 7.5, 50 mM NaCl, 1 mM DTT, 4% glycerol, room temperature, 30 min; GST-TFs on glutathione beads, 16-mer random dsDNA library, 0.1% formaldehyde crosslink after washing; high values mean tight binding
One assay deals with T1, FEV (Homo sapiens, UniProt Q99581 1-238).
T1 sequence: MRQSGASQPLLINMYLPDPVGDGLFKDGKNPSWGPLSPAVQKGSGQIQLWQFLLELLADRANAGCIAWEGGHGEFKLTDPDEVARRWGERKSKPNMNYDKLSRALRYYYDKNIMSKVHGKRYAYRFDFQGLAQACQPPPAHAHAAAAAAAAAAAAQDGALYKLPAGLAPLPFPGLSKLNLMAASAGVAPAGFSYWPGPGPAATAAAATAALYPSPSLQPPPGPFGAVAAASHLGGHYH
The following applies: protein: recombinant; tags: N-terminal GST; dsDNA, one strand shown. A digest of the protocol: (§1)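 After expression in yeast as GST fusions, human transcription factors were bound to glutathione beads, DNA-barcoded and mixed with a tag-only sample. The pools were incubated with 200 nmole of a 16-mer random double-stranded DNA library in Tris/NaCl/DTT/glycerol buffer (30 min, room temperature), washed and crosslinked with 0.1% formaldehyde. Proximity ligation with BsaI/T4 ligase ran for 1 h at 37 °C, before PCR amplification and sequencing on an Illumina NextSeq500. Binding signal is a hexamer's read frequency for a factor divided by its frequency for the tag-only sample.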

The next assay concerns the target ETV5 (Homo sapiens, UniProt P41161 1-510). The following applies: protein: recombinant; tags: N-terminal GST; dsDNA, one strand shown. The gist of the method:
as §1

The target in the next assay is HSF1 (Homo sapiens, UniProt Q00613 1-529). To be noted: protein: recombinant; tags: N-terminal GST; chain copies: 3; dsDNA, one strand shown. The gist of the method:
as §1

Another assay concerns the target T2, SPIC (Homo sapiens, UniProt Q8N5J4 1-248).
T2 sequence: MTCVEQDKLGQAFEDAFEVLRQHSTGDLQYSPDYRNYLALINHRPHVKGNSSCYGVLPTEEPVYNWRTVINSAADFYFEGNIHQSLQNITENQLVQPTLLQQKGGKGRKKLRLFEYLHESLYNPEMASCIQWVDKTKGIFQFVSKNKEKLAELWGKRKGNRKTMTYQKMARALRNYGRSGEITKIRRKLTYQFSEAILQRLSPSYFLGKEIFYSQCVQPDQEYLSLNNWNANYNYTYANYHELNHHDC
To be noted: protein: recombinant; tags: N-terminal GST; dsDNA, one strand shown. A digest of the protocol: as §1

The next assay addresses ELF4 (Homo sapiens, UniProt Q99607 1-663). To be noted: protein: recombinant; tags: N-terminal GST; dsDNA, one strand shown. The gist of the method:
as §1

A further assay concerns the target T3, ELK4 (Homo sapiens, UniProt P28324-2 1-405).
T3 sequence: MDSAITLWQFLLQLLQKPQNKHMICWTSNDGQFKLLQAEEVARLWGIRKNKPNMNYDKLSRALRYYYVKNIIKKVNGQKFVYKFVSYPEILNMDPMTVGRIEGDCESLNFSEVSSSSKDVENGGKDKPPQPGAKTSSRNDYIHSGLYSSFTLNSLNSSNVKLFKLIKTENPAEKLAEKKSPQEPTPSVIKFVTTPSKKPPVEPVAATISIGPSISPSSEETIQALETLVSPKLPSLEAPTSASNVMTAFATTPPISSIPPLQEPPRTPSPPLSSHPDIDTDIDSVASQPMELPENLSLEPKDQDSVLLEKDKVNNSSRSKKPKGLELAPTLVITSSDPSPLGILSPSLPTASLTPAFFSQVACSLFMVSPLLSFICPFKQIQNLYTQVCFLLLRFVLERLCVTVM
To be noted: protein: recombinant; tags: N-terminal GST; dsDNA, one strand shown. A digest of the protocol: as §1

In another assay the target is T4, ETV2 (Homo sapiens, UniProt O00321 1-342).
T4 sequence: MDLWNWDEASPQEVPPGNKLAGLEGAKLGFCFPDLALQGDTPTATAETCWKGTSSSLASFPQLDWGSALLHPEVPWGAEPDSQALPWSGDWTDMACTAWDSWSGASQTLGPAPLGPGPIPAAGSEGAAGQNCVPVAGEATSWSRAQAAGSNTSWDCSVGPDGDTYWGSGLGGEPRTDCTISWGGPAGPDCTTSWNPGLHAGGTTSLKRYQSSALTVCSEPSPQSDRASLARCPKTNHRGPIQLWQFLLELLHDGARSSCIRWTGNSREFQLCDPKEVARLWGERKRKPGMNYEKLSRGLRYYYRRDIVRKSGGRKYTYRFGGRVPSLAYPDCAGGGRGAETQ
The following applies: protein: recombinant; tags: N-terminal GST; dsDNA, one strand shown. A digest of the protocol: as §1

The target of a further assay is T5, ELF3 (Homo sapiens, UniProt P78545 1-371).
T5 sequence: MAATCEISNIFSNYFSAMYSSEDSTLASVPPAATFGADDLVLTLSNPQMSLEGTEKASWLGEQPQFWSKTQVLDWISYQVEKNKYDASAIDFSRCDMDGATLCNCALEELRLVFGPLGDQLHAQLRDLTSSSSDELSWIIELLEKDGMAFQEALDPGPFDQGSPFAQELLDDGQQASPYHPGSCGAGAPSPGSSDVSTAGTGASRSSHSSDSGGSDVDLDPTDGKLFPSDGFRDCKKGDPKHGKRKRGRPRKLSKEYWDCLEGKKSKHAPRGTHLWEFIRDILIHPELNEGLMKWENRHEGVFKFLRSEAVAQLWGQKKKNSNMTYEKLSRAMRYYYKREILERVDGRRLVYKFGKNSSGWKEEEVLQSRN
To be noted: protein: recombinant; tags: N-terminal GST; dsDNA, one strand shown. The gist of the method: as §1

A further assay has as its target CRX (Homo sapiens, UniProt O43186 1-299). The following applies: protein: recombinant; tags: N-terminal GST; dsDNA, one strand shown. The gist of the method:
as §1

For a further assay, the target named is ETV1 (Homo sapiens, UniProt P50549 1-477). The following applies: protein: recombinant; tags: N-terminal GST; dsDNA, one strand shown. A digest of the protocol: as §1
Sequence of ETV1 (P50549 whole entry): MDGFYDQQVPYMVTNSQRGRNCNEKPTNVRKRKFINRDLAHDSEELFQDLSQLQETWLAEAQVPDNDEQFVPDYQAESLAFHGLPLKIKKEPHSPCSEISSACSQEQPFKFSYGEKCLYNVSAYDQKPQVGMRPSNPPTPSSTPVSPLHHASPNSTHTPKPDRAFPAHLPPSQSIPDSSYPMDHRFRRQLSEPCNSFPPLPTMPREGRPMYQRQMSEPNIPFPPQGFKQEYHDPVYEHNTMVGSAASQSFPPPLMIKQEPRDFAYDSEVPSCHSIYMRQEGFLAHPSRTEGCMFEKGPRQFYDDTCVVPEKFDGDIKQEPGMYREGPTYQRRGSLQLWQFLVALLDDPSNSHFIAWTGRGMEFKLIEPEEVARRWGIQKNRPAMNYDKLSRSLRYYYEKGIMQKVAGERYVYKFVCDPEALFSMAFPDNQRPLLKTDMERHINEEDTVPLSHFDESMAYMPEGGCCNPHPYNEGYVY

Sequence of ELF4 (Q99607 whole entry): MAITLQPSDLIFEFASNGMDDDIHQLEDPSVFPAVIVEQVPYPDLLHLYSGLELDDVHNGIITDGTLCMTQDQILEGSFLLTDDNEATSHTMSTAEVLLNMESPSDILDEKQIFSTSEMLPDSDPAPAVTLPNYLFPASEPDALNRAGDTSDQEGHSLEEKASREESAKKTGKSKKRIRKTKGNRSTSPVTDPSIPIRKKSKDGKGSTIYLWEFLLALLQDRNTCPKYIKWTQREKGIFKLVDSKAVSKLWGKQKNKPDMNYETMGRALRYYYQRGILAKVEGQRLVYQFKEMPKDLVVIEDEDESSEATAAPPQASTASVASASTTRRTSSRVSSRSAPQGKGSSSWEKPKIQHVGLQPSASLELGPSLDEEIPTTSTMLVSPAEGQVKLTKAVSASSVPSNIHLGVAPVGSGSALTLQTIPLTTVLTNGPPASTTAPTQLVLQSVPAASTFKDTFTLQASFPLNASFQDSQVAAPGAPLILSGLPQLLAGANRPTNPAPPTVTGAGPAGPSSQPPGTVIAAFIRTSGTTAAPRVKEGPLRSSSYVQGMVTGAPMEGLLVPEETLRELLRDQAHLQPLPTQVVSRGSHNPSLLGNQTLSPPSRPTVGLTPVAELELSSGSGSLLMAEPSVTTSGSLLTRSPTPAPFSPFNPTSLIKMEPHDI
Sequence of CRX (O43186 whole entry): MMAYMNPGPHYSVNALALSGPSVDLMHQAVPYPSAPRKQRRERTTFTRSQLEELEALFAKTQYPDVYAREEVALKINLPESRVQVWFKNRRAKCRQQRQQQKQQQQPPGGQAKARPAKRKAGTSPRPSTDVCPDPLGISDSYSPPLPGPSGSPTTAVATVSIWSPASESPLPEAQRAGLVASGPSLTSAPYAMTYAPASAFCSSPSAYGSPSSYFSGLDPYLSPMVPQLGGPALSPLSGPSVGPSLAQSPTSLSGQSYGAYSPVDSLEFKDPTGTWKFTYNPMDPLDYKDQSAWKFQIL
Sequence of ETV5 (P41161 whole entry): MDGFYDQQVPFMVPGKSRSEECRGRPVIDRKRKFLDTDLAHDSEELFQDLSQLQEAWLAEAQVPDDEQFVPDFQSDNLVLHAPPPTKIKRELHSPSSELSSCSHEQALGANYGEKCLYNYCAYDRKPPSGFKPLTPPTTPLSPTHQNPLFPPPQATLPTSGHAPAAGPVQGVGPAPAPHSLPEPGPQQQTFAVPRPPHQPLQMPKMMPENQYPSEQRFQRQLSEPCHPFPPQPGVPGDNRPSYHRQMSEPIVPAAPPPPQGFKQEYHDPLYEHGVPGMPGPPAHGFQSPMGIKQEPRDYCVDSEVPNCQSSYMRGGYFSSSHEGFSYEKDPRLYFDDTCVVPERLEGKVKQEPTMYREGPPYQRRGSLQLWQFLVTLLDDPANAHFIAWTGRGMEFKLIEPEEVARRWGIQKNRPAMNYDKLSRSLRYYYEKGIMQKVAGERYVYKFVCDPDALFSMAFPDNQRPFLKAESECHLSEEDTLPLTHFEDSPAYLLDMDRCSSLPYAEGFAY
Sequence of HSF1 (Q00613 whole entry): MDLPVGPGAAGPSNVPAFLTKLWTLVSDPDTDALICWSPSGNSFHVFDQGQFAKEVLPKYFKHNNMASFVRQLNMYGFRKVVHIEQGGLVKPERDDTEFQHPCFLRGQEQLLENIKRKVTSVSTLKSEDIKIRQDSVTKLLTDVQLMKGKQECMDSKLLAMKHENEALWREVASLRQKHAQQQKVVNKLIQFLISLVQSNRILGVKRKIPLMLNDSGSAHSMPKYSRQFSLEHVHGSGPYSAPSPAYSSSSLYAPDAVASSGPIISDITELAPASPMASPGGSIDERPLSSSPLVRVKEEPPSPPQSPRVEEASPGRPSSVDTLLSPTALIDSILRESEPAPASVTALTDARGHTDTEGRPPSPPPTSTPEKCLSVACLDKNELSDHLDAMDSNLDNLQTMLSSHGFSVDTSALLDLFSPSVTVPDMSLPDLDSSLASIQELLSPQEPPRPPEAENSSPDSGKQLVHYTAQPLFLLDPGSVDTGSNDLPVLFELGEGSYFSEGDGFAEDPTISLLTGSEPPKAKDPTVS

Take GTTTCC: the binding signal with FEV is 3.32 fold enrichment (6-mer frequency, TF over GST control); with ETV5, 3.01 fold enrichment (6-mer frequency, TF over GST control); in the assay with HSF1 it was 1.42 fold enrichment (6-mer frequency, TF over GST control); with SPIC it was 2.6 fold enrichment (6-mer frequency, TF over GST control); with ELF4, 2.56 fold enrichment (6-mer frequency, TF over GST control); in the assay with ELK4, 2.16 fold enrichment (6-mer frequency, TF over GST control). Further, the binding signal with ETV2 was 2.42 fold enrichment (6-mer frequency, TF over GST control); in the assay with ELF3 it was 2.55 fold enrichment (6-mer frequency, TF over GST control); in the assay with CRX, 1.08 fold enrichment (6-mer frequency, TF over GST control); with ETV1, 2.65 fold enrichment (6-mer frequency, TF over GST control).
On to AAAAAG, for which the binding signal with FEV was 1.2 fold enrichment (6-mer frequency, TF over GST control); with ETV5 it was 1.3 fold enrichment (6-mer frequency, TF over GST control); in the assay with HSF1, 1.34 fold enrichment (6-mer frequency, TF over GST control); with SPIC, 1.13 fold enrichment (6-mer frequency, TF over GST control); with ELF4 it was 1.26 fold enrichment (6-mer frequency, TF over GST control); with ELK4 it was 1.32 fold enrichment (6-mer frequency, TF over GST control). Moreover, the binding signal with ETV2 is 1.08 fold enrichment (6-mer frequency, TF over GST control); in the assay with ELF3, 1.28 fold enrichment (6-mer frequency, TF over GST control); in the assay with CRX it was 1.2 fold enrichment (6-mer frequency, TF over GST control); with ETV1, 1.26 fold enrichment (6-mer frequency, TF over GST control).
For the sequence CTCACA, the binding signal was 1.44 fold enrichment (6-mer frequency, TF over GST control) in the assay with FEV; 1.31 fold enrichment (6-mer frequency, TF over GST control) with ETV5; 1.08 fold enrichment (6-mer frequency, TF over GST control) with HSF1; 1.23 fold enrichment (6-mer frequency, TF over GST control) with SPIC; 1.32 fold enrichment (6-mer frequency, TF over GST control) in the assay with ELF4; 1.34 fold enrichment (6-mer frequency, TF over GST control) with ELK4. Besides, the binding signal was 1.35 fold enrichment (6-mer frequency, TF over GST control) in the assay with ETV2; 1.3 fold enrichment (6-mer frequency, TF over GST control) with ELF3; 1.12 fold enrichment (6-mer frequency, TF over GST control) in the assay with CRX; 1.2 fold enrichment (6-mer frequency, TF over GST control) with ETV1.
GCGATG: the binding signal with FEV is 1.22 fold enrichment (6-mer frequency, TF over GST control); with ETV5 it was 1.25 fold enrichment (6-mer frequency, TF over GST control); with HSF1 it was 1.08 fold enrichment (6-mer frequency, TF over GST control); in the assay with SPIC, 1.07 fold enrichment (6-mer frequency, TF over GST control); in the assay with ELF4, 1.21 fold enrichment (6-mer frequency, TF over GST control); in the assay with ELK4, 1.2 fold enrichment (6-mer frequency, TF over GST control). Also, the binding signal in the assay with ETV2 is 1.25 fold enrichment (6-mer frequency, TF over GST control); with ELF3 it was 1.26 fold enrichment (6-mer frequency, TF over GST control); with CRX, 1.03 fold enrichment (6-mer frequency, TF over GST control); with ETV1, 1.15 fold enrichment (6-mer frequency, TF over GST control).
As for TTTAAA, the binding signal with FEV was 1.25 fold enrichment (6-mer frequency, TF over GST control); with ETV5, 1.21 fold enrichment (6-mer frequency, TF over GST control); in the assay with HSF1, 1.64 fold enrichment (6-mer frequency, TF over GST control); in the assay with SPIC, 1.02 fold enrichment (6-mer frequency, TF over GST control); in the assay with ELF4 it was 1.19 fold enrichment (6-mer frequency, TF over GST control); with ELK4, 1.37 fold enrichment (6-mer frequency, TF over GST control). For the same sequence, the binding signal with ETV2 was 1.44 fold enrichment (6-mer frequency, TF over GST control); with ELF3, 1.28 fold enrichment (6-mer frequency, TF over GST control); with CRX, 2.15 fold enrichment (6-mer frequency, TF over GST control); in the assay with ETV1, 1.2 fold enrichment (6-mer frequency, TF over GST control).
As to GCTCCC, the binding signal with FEV was 1.28 fold enrichment (6-mer frequency, TF over GST control); with ETV5, 1.39 fold enrichment (6-mer frequency, TF over GST control); in the assay with HSF1, 1.07 fold enrichment (6-mer frequency, TF over GST control); with SPIC it was 1.16 fold enrichment (6-mer frequency, TF over GST control); with ELF4 it was 1.32 fold enrichment (6-mer frequency, TF over GST control); with ELK4 it was 1.4 fold enrichment (6-mer frequency, TF over GST control). Further, the binding signal was 1.32 fold enrichment (6-mer frequency, TF over GST control) with ETV2; 1.35 fold enrichment (6-mer frequency, TF over GST control) with ELF3; 1.04 fold enrichment (6-mer frequency, TF over GST control) in the assay with CRX; 1.24 fold enrichment (6-mer frequency, TF over GST control) with ETV1.
CTTATC: the binding signal is 1.2 fold enrichment (6-mer frequency, TF over GST control) with FEV; 1.13 fold enrichment (6-mer frequency, TF over GST control) in the assay with ETV5; 1.6 fold enrichment (6-mer frequency, TF over GST control) with HSF1; 1.34 fold enrichment (6-mer frequency, TF over GST control) in the assay with SPIC; 1.12 fold enrichment (6-mer frequency, TF over GST control) in the assay with ELF4; 1.18 fold enrichment (6-mer frequency, TF over GST control) in the assay with ELK4. The binding signal with ETV2 was 1.03 fold enrichment (6-mer frequency, TF over GST control); with ELF3, 1.14 fold enrichment (6-mer frequency, TF over GST control); in the assay with CRX, 2.44 fold enrichment (6-mer frequency, TF over GST control); with ETV1, 1.18 fold enrichment (6-mer frequency, TF over GST control).
